Laboratory results as given in PubChem BioAssay (Tox21).
Records with an inconclusive call do not appear. Calls of active or inactive are those of the source. Calls come from the whole dose curve.

Target: Thyrotropin receptor (Homo sapiens) (UniProt P16473)
Experiment: qHTS assay to identify small molecule antagonists of the thyroid stimulating hormone receptor (TSHR) signaling pathway (AID 1259385); note: nearly all actives have a fitted effect of over 20% in size
Settings: TSHR-HEK293 cAMP HTRF, TSH-stimulated antagonist mode; series mostly up to 92.4 µM; activity change, negative = inhibition: at the top concentration
Text: U.S. Tox21 Program National Center for Advancing Translational Sciences [NCATS] NIH Chemical Genomics Center [NCGC] U.S. Environmental Protection Agency [EPA] National Institutes of Environmental Health Sciences [NIEHS] National Toxicology Program [NTP] U.S. Food and Drug Administration [FDA] Tox21 Assay Overview: TSHR is the receptor for thyrotropin (thyroid stimulating hormone or TSH), a member of the glycoprotein hormone family. TSH is released by the anterior pituitary gland and is the main regulator of thyroid gland growth and development. Upon binding circulating thyrotropin, a G-protein signal cascade activates adenylyl cyclase and […] cAMP concentration is increased. cAMP is a key second messenger involved extensively in cellular signal transduction pathways associated with the majority of G-protein coupled receptors (GPCRs). The activation of these GPCRs by neurotransmitters, lipids, nucleotides, peptides and hormones results in the activation or the inhibition of plasma membrane-bound adenylate cyclase through heterotrimeric G-proteins. A cell-based TSHR assay can be used to screen chemical compounds that modulate TSHR either in agonist or antagonist mode.
Tox21 Assay Protocol Summary: TSHR-Hek293 cells were dispensed at 800 cells/4uL/well in 1536-well white plates using a Multidrop dispenser. After the assay plates were incubated at a 37C/5% CO2 incubator for 18 hrs, 23 nL of compounds dissolved in DMSO, positive controls or DMSO only was transferred to the assay plate by a pin tool, followed by 1 ul medium containing Ro20-1724. For the antagonist mode screening, 1 uL of TSH was added on the top of the cell/compound mixtures to achieve a final agonist concentration of 1.5 ng/mL. After 30 min of incubation at room temperature, 2.5 ul/well of cAMP-d2 and 2.5 ul/well of anti-cAMP-cryptate were added respectively into the assay plates using a Flying Reagent Dispenser. The plates were incubated at room temperature for 1 hr. The fluorescence intensity in the plates was measured using an Envision plate reader. Each test compound was measured at 15 concentrations and in triplicates.
% is set by controls: 0 for no effect and ±100 for the full control effect.

Chain of Thyrotropin receptor (Homo sapiens) (P16473 whole entry, looked up): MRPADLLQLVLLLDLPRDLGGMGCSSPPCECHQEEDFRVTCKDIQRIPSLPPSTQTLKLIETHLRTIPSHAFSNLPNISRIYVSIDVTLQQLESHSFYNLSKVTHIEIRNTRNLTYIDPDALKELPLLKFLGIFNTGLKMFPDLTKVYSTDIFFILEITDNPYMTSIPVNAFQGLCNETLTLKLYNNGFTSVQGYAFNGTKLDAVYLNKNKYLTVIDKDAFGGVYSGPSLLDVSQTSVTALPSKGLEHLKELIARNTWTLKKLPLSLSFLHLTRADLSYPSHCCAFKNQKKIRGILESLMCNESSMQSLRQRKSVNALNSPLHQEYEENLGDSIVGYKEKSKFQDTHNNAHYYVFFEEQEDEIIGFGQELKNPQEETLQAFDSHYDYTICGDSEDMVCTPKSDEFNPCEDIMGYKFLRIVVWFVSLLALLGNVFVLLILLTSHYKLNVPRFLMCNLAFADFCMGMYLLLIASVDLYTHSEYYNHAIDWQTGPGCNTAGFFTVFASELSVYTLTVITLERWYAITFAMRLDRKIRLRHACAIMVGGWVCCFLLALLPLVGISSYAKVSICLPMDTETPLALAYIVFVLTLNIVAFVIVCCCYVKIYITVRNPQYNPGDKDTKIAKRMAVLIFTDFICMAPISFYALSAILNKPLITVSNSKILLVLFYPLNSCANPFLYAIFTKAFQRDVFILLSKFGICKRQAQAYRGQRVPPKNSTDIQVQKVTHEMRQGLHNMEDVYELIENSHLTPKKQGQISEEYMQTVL

Compound | activity change, negative = inhibition
N[C@@H](Cc1cc(I)c(O)c(I)c1)C(=O)O | 5.33% [at 42.5 µM] (inactive)
Cc1cc([N+](=O)[O-])ccc1N | 1.63% (inactive)
CC(C)(C(=O)c1cccnc1)c1cccnc1 | 2.56% [at 42.5 µM] (inactive)
C=CCOC(=O)COCCC(C)C | 0.721% (inactive)
Oc1ccc2c(c1)Cc1ccccc1-2 | 4.95% (inactive)
CC(C)(C)S | 8.5% (inactive)
CC[C@H]1OC(=O)[C@H](C)[C@@H](O[C@H]2C[C@@](C)(OC)[C@@H](O)[C@H](C)O2)[C@H](C)[C@@H](O[C@@H]2O[C@H](C)C[C@H](N(C)C)[C@H]2O)[C@](C)(O)C[C@@H](C)CN(C)[C@H](C)[C@@H](O)[C@]1(C)O | -1.39% [at 42.5 µM] (inactive)
CC(=O)OCC(=O)[C@@]1(OC(C)=O)[C@@H](C)C[C@H]2[C@@H]3C[C@H](F)C4=CC(=O)C=C[C@]4(C)[C@@]3(F)[C@@H](O)C[C@@]21C | -3.9% [at 42.5 µM] (inactive)
CCCCCCCCCCCSCC(=O)O | 0.426% (inactive)
Nc1c(Cl)cc(Cl)cc1[N+](=O)[O-] | 2.21% (inactive)
O=C1OC(=O)c2c(Br)c(Br)c(Br)c(Br)c21 | -6.86% (inactive)
O=C(O)CNC(=O)c1ccccc1I | 0.55% [at 42.5 µM] (inactive)
CC1C(C)(C)C2=C(C(=O)CCC2)C1(C)C (stereo not given) | -5.98% (inactive)
CCOC(=O)Oc1ccc(CCNC(=O)[C@H](CCSC)NC(C)=O)cc1OC(=O)OCC | 0.129% [at 42.5 µM] (inactive)
CCCCCCCC(=O)OCCCCCC | -0.0251% (inactive)
CCCCOCCOC(=O)c1cccnc1 | -0.547% [at 42.5 µM] (inactive)
NC(=O)CCCCC(N)=O | 3.62% (inactive)
COC(=O)Nc1nc2ccc(C(=O)C3CC3)cc2[nH]1 | 0.138% [at 42.5 µM] (inactive)
CCCCCCCCCCCCCOC(=O)CCSCCC(=O)OCCCCCCCCCCCCC | -0.382% [at 19 µM] (inactive)
Cc1ccc(NC(=O)N(C)C)cc1NC(=O)N(C)C | 0.523% (inactive)

Compound | activity change, negative = inhibition
COC(=O)CC(C(C)=O)C(=O)OC (stereo not given) | -0.199% (inactive)
C[C@H](CS)C(=O)N1CCC[C@H]1C(=O)O | 0.053% [at 42.5 µM] (inactive)
NC(=O)c1ccccc1[N+](=O)[O-] | -1.84% (inactive)
ClC1=C(Cl)C1(Cl)Cl | 0.0073% (inactive)
Cc1oc(=O)oc1COC(=O)[C@@H]1N2C(=O)[C@@H](NC(=O)[C@H](N)c3ccccc3)[C@H]2SC1(C)C | -2.63% [at 42.5 µM] (inactive)
C=CC(=O)NC(C)C | 1.97% (inactive)
CCCC(=O)OC(=O)CCC | 0.131% (inactive)
CC(C)(O)c1coc(S(=O)(=O)NC(=O)Nc2c3c(cc4c2CCC4)CCC3)c1 | 2.69% (inactive)
CC(C)c1ccc(C(=O)N=C(N)N)cc1S(C)(=O)=O | -0.609% [at 42.5 µM] (inactive)
O=c1[nH][nH]c(=O)c2cc([N+](=O)[O-])ccc12 | -0.77% (inactive)
CNCc1ccc(NC(=O)c2c[nH]c3c2C(=O)CCC3)cc1 | -5.96% (inactive)
CC[C@@H](CO)NCCN[C@@H](CC)CO | 0.962% [at 42.5 µM] (inactive)
CCN(CC)CCOC(=O)C(c1ccccc1)c1ccccc1 | 0.775% [at 42.5 µM] (inactive)
CCCCCCCC/C=C/C(=O)O | -3.14% [at 42.5 µM] (inactive)
C=C(C)c1ccccc1 | -0.0246% (inactive)
CCN(CC)CC(=O)Nc1c(C)cccc1C(=O)OC | 0.276% [at 42.5 µM] (inactive)
Nc1ccn([C@H]2CS[C@@H](CO)O2)c(=O)n1 | 0.335% (inactive)
c1ccc(CCCc2ccncc2)cc1 | -2.32% (inactive)
CC(C)(O)CCc1ccccc1 | 0.238% (inactive)
CCCCCCCCCCCCCCCC(=O)OCC | 0.0251% (inactive)
